Results reported in PubChem BioAssay AID1446 (The Scripps Research Institute Molecular Screening Center, 2008).
Hit rate of the full screen: of about 220,000 compounds, about 2,400 (1.1%) were called active. The entries come from a sample that favours actives as a whole. Unmarked numbers belong to inactive results.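 Rule for the calls: active = inhibition above the campaign mean plus 3 SD over all tested compounds (cut at about 24% in these data); inactive = the rest.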

Assay: reduced viability of JAK2V617F-dependent Ba/F3 cells, primary screen, JAK2V617F inhibitor project, cell-based, Ba/F3 EpoR-JAK2V617F, luminescence (AID 1446);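 note: cytokine-independent growth of Ba/F3 cells driven by EpoR plus mutant JAK2; 0% = DMSO-treated cells and 100% = JAK inhibitor I control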
Conditions: ATP luminescence, at 5.6 µM, hits give high values
In the case of `CCN(CC)c1ccc(NC(=O)c2ccc(Cl)nc2)cc1`, the inhibition is reported as 81.4% (active).
With `Cc1ccc(N(C(=O)c2ccc(S(=O)(=O)N(C)C)cc2)C2C=CS(=O)(=O)C2)cc1` (configuration not stated) the inhibition was -0.1%.
With `c1ccc(Cc2cc[n+](Cc3ccccc3)cc2)cc1` the inhibition was 52.6% (active).
With `CNCC(O)CN1CCN(c2ccccc2OC)CC1` (configuration not stated) the inhibition was -2.42%.
`O=[N+]([O-])c1cc(C(F)(F)F)ccc1NN=C1CCCC1` gave an inhibition of -0.95%.
`Cc1ccc2c(c1)C1CN(C)CCC1N2S(=O)(=O)c1ccc(Oc2ccc([N+](=O)[O-])cc2)cc1` (configuration not stated) showed an inhibition of -5.1%.
Compound `C#CCOCCOCCOCCNc1nc(N2CCN(C(=O)[C@H](C(C)C)n3cc(CCO)nn3)CC2)nc(N2CCN(C(=O)[C@H]([C@@H](C)CC)n3cc(CCCN=C(N)N)nn3)CC2)n1` has an inhibition of 1.82%.
In the case of `CC(C)OCCCNc1ncnc2c1[nH]c1ccc(F)cc12`, the inhibition is reported as 64.7% (active).
`C=CCNc1scc(-c2ccccc2)[n+]1CC=C` showed an inhibition of -1.89%.
For `C[C@H](NC(=O)c1ccccc1Cl)C(=O)OCCOc1cccc(Cl)c1`, the inhibition was -3.18%.
`Cc1ccc2nc(C)c3c(c2c1)N(c1ccccc1)CC3` showed an inhibition of 19.9%.
For `Cc1ccc(NC(=O)OCc2cncs2)cc1`, the inhibition was 4.29%.
In the case of `NS(=O)(=O)c1ccc(NC(=O)COC(=O)c2ccc(Cl)nc2)cc1`, the inhibition is reported as 0.7%.
For `COC(=O)c1ccc(Cc2ccccc2)o1`, the inhibition was -0.12%.
In the case of `CC(C)CC(COCc1ccc(Cl)cc1)N1CCN(C(=O)c2ccc(C(F)(F)F)cc2)CCC1=O` (configuration not stated), the inhibition is reported as -1.84%.
For `C=CCOC(=O)C1=C(C)NC(SCC(=O)OCC)=C(C#N)C1c1ccc(C)cc1` (configuration not stated), the inhibition was -0.33%.
In the case of `COc1ccc(-n2nnnc2-c2nc3ccccc3s2)cc1`, the inhibition is reported as -2.25%.
With `COc1cc(OC)c(C(=O)NC2CCCCCC2)cc1OC` the inhibition was 99.6% (active).
For `Cc1ccc(S(=O)(=O)C2(S(=O)(=O)c3ccc(C)cc3)CCCC2)cc1`, the inhibition was 30.1% (active).
`COc1ccc(-c2csc(Cc3nc(O)cs3)n2)cc1` showed an inhibition of -2.27%.
In the case of `C/C(=N\NC(=O)COc1c(C)cccc1C)c1cccs1`, the inhibition is reported as 1.35%.
Work on `COc1ccc(OCCC(=O)c2ccc(OC)cc2)cc1` yielded an inhibition of -0.79%.
For `COc1ccc(S(=O)(=O)N(CC(=O)N/N=C/c2ccccc2C(=O)O)c2ccccc2OC)cc1`, the inhibition was -2.32%.
For `Cc1ccc2sc(NNC(=O)c3ccc4c(c3)OCCO4)nc2c1C`, the inhibition was -3.73%.
For `CCOC(=O)c1ccc(NC(=O)Cn2cnc3cc(C)c(C)cc32)cc1`, the inhibition was 47.2% (active).
For `CCCCN1C(=O)CCC(C(=O)O)C1c1ccc(OC)cc1` (configuration not stated), the inhibition was -6.4%.
`COCCOC(=O)C1=C(C)NC(=O)CC1c1cc2c(cc1Br)OCO2` (configuration not stated) gave an inhibition of 1.76%.
`CCOC(=O)C(Sc1ncc(C#N)c(N)n1)C(C)C` (configuration not stated) gave an inhibition of -2.24%.
With `Cc1ccc(OCC(=O)Nc2ccc(S(=O)(=O)Nc3ccccn3)cc2)cc1` the inhibition was -2.67%.
In the case of `COc1cc(OC)cc(C(=O)N[C@H](C(=O)OCC(=O)NC(C)c2ccccc2)C(C)C)c1` (some centres not stated), the inhibition is reported as -0.99%.
Compound `COC(=O)Cc1ccc(N(Cc2ccccc2F)S(=O)(=O)c2ccc(Br)cc2)cc1` has an inhibition of -1.26%.
Work on `Cc1ccccc1NC(=O)CN1C(=O)N/C(=C\c2cccn2-c2cccc(C(=O)O)c2)C1=O` yielded an inhibition of 0.8%.
`Nc1nc(SC23CC4CC(CC(C4)C2)C3)ns1` gave an inhibition of -4.14%.
For `CCCC(=O)Nc1nc2ccc(NC(=O)c3c(F)c(F)c(OC)c(F)c3F)cc2s1`, the inhibition was 81.8% (active).
In the case of `COc1cc2c(cc1OC)CN(C(=O)c1cc(=O)c3ccccc3o1)CC2`, the inhibition is reported as 15.9%.
In the case of `Cc1ccc(-c2cc(=O)c3ccc(Cl)cc3[nH]2)cc1`, the inhibition is reported as -3.39%.
For `COc1cc(/C=C2/C(=O)ON=C2C)ccc1OCc1cccc(F)c1`, the inhibition was 67.1% (active).
Work on `COc1cc(OC)c(OC)cc1/C=N/Nc1ncnc2c1[nH]c1ccc(C)cc12` yielded an inhibition of -4.25%.
In the case of `CC1(C)CC(N2CCN(C(c3ccccc3)c3ccccc3)CC2)=CC(=[N+]2CCCCC2)C1`, the inhibition is reported as 98.8% (active).
`CC(=O)Nc1ccc(/C(C)=N/NC(=O)CN(c2ccccc2Br)S(C)(=O)=O)cc1` gave an inhibition of -0.87%.
With `COc1ccccc1CNC(=O)CNC(=O)c1cn(-c2ccccc2OC)c(=O)c2ccccc12` the inhibition was -3.01%.
With `Cc1cc(C)cc(OCC(=O)Nc2ccc(S(=O)(=O)Nc3ccccn3)cc2)c1` the inhibition was -4.41%.
Work on `COc1ccc(Nc2cc(Cl)ccc2C(=O)O)cn1` yielded an inhibition of -1.48%.
With `CC(C)CCN1CCN(C/C=C/c2ccco2)CC1CCO` (configuration not stated) the inhibition was -3.77%.
`Cc1nc2ccc(C(=O)O)cc2[nH]1` gave an inhibition of -7.6%.
In the case of `Cc1ccc(OCC(=O)N/N=C/c2ccncc2)cc1`, the inhibition is reported as -1.35%.
In the case of `O=C(c1ccc(OC2CCN(Cc3ccccn3)CC2)cc1)N1CCCCCC1`, the inhibition is reported as -0.65%.
For `Nc1ccc2nn(-c3ccc(Cl)cc3)nc2c1`, the inhibition was -0.91%.
For `C[n+]1ccc(/C=C/c2c[nH]c3ccccc23)cc1`, the inhibition was 88.5% (active).
With `CCOC(=O)NC(=O)/C(C#N)=C\c1ccccc1` the inhibition was 1.65%.
For `COc1ccc(CN(C)C(C)C(=O)NC2CCCc3ccccc32)cc1` (configuration not stated), the inhibition was 3.02%.
Work on `CSCC(NS(=O)(=O)c1ccc(C)cc1)C(=O)O` (configuration not stated) yielded an inhibition of -0.95%.
With `O=C(O)/C=C/c1ccc2c(c1)OCCO2` the inhibition was 0.26%.
In the case of `Cc1ccc(NC(=O)CN(C)CC(=O)Nc2cccc(F)c2)cc1[N+](=O)[O-]`, the inhibition is reported as 32.7% (active).
`COc1ccc(/C=C/CN2CCCC(C(=O)c3cc(F)ccc3F)C2)cc1` (configuration not stated) showed an inhibition of 0%.
In the case of `COc1ccc(F)cc1C(=O)C1CCCN(C(=O)CCc2ccccn2)C1` (configuration not stated), the inhibition is reported as 0.16%.
For `Nc1ncc(-c2cc3ccccc3oc2=O)s1`, the inhibition was 6.85%.
For `O=C(CCl)N(Cc1cccc([N+](=O)[O-])c1)c1cccc(Cl)c1`, the inhibition was 84.1% (active).
Work on `CCCCCCNC(=O)CSc1nccn1Cc1ccccc1` yielded an inhibition of -2.6%.
Work on `CN(Cc1ccccc1)Cc1ccccc1F` yielded an inhibition of 3.28%.
With `COC(=O)C(C)Sc1nc2c(c(=O)n(C)c(=O)n2C)n1Cc1cccc(C)c1` (configuration not stated) the inhibition was -3.92%.
For `O=C(/C=C/c1ccc(OCc2c(F)cccc2Cl)cc1)N1CCOCC1`, the inhibition was 64.4% (active).
In the case of `Nc1ccc(Oc2ccc(Cl)cc2)cc1`, the inhibition is reported as 7.34%.
With `O=[N+]([O-])C(=c1ccc2c(c1)N1C3=C(CCCC3)CC3CCCCC31N=2)[N+](=O)[O-]` (configuration not stated) the inhibition was -3.46%.
With `COCCCNC(=O)/C=C/c1ccc(OCc2c(F)cccc2Cl)cc1` the inhibition was -4.39%.
With `CCOC(=O)c1ccccc1NS(=O)(=O)c1ccc(OC)cc1` the inhibition was -0.82%.
With `COc1ccc(OC(C)C(=O)NCCc2nc3ccccc3[nH]2)cc1` (configuration not stated) the inhibition was -2.24%.
Work on `CCCCOc1ccc(NC(=O)[C@@H]2CCCN2C(=O)C2CCN(S(=O)(=O)c3ccc(C)cc3)CC2)cc1` yielded an inhibition of 1.1%.
For `O=C(CNc1ccc(F)cc1F)NC(=O)NCc1ccco1`, the inhibition was 4.79%.
For `CCNc1nc(-c2cc3ccccc3o2)cs1`, the inhibition was -1.02%.
In the case of `COc1ccc(-c2csc(NC3OC(=O)c4ccccc43)n2)cc1` (configuration not stated), the inhibition is reported as 11.9%.
For `Cc1noc(C)c1COc1cccc(C(=O)Nc2cccnc2)c1`, the inhibition was -0.6%.
With `Cc1ccc(CN(C)CC(=O)Nc2cccc([N+](=O)[O-])c2)o1` the inhibition was -2.99%.
`Cc1ncc([N+](=O)[O-])n1CCOC(=O)c1ccc(Br)cc1` gave an inhibition of -1.79%.
In the case of `COC(=O)Nc1nc2ccc(Sc3ccccc3)cc2[nH]1`, the inhibition is reported as 83.8% (active).
Work on `CC1CCCCN1S(=O)(=O)c1ccc(S(=O)(=O)N(CC(=O)Nc2ccccc2)Cc2cccs2)cc1` (configuration not stated) yielded an inhibition of -2.37%.
In the case of `CN(Cc1ccc2nsnc2c1)Cc1nc(Cc2cccc(F)c2)no1`, the inhibition is reported as 47.5% (active).
Work on `Cc1cc(C)n(CC(O)CN(c2ccccc2)S(=O)(=O)c2ccc3ccccc3c2)n1` (configuration not stated) yielded an inhibition of 0.98%.
Compound `c1ccc(-c2ccc3c(c2)NC(C2Nc4cc(-c5ccccc5)ccc4O2)O3)cc1` (configuration not stated) has an inhibition of -3.19%.
Compound `COc1ccc(-c2csc(Nc3ccccn3)n2)cc1` has an inhibition of -3.7%.
For `COc1ccc(C2c3ccc(O)cc3Oc3ncn(CCCO)c(=N)c32)cc1OC` (configuration not stated), the inhibition was -1.6%.
For `CCCCNc1nc2c(c(=O)n(C)c(=O)n2C)n1Cc1cccc(OC)c1`, the inhibition was 52.4% (active).
In the case of `CCN(CC)C(=O)CN(c1cccc([N+](=O)[O-])c1)S(=O)(=O)c1ccccc1`, the inhibition is reported as 0.82%.
In the case of `Cc1nnsc1C(=O)NCc1c(F)cccc1Cl`, the inhibition is reported as 1.93%.
`CCC(=O)Nc1nc2ccccc2n1Cc1ccccc1C` gave an inhibition of -0.24%.
`COc1ccc(N(C(=O)c2ccc(C)cc2)S(=O)(=O)c2cccs2)cc1` gave an inhibition of 0.51%.
In the case of `CCOC(=O)CSC1=C(C#N)C(c2sccc2C)CC(=O)N1` (configuration not stated), the inhibition is reported as 83.5% (active).
In the case of `COc1ccc2nc(/N=C(\N)NC(=O)Nc3ccccc3)nc(C)c2c1`, the inhibition is reported as 30.8% (active).
Compound `Cc1ccc(C2CC(=O)NC(SCC(=O)OCc3ccccc3)=C2C#N)o1` (configuration not stated) has an inhibition of 1.77%.
`CN(Cc1ccccc1)C(=O)CCc1ccccc1` gave an inhibition of -4.97%.
`CCN(C(=O)COC(=O)c1cc(NS(=O)(=O)c2ccc(Cl)c([N+](=O)[O-])c2)ccc1O)C1CCCCC1` gave an inhibition of -2.87%.
In the case of `CC(C)(C)C(=O)OCc1nc(-c2ccc(O)c(O)c2)cs1`, the inhibition is reported as 83.4% (active).
In the case of `C/C(CC(C)C)=N\Oc1nc(C)cc(C)n1`, the inhibition is reported as -2.21%.
`C/C(=N\NC(=O)C(N)=O)c1ccc2c(c1)OCCO2` showed an inhibition of 1.44%.
`Cc1cccc(NC(=S)NC(=O)c2ccc(Br)o2)c1` showed an inhibition of 1.21%.
Work on `CCN(CC)S(=O)(=O)c1ccc(N(C)Cc2cccc(OC)c2OC)nc1` yielded an inhibition of 1.34%.
For `COc1ccccc1N1CCN(CCCCOc2ccc(F)cc2)CC1`, the inhibition was -1.67%.
